Hit rate of the full screen: of about 360,000 compounds, about 7,300 (2%) were called active. The full list was thinned out, with actives kept by preference. Values without a mark were called inactive. No stated cut-off is given here; in the data, active means inhibition above about 50%; inactive means the rest.
experiment: blockers of TWEAK-induced Fn14 reporter activity – luciferase reporter cells, uHTS, primary screen (AID 1159606); conditions: TWEAK-stimulated Fn14 reporter cells, luciferase luminescence, 8 h; at 10 µM; active compounds read high

Question: For O=C(CN1CCN(c2ccccc2F)CC1)c1ccc2c(c1)OCO2, which inhibition is on record?
Answer: -7.75%

Question: For CC(=O)c1cccc(-c2cnc3c(NC=O)cc(-c4cccc(C(=O)N(C)C)c4)cn23)c1, which inhibition is on record?
Answer: 6.56%

Question: Which inhibition does the source give for CCOc1cc(/C=N/NC(=O)c2ccncc2)cc(Br)c1O here?
Answer: -8.09%

Question: For C[C@H]([C@@H](O)[C@@H](O)[C@@H](C)C(C)(C)C)[C@H]1CC[C@H]2C3CC[C@H]4C[C@H](OS(=O)(=O)O)[C@@H](OS(=O)(=O)O)C[C@]4(C)[C@H]3CC[C@]12C (stereo not given in full), which inhibition is on record?
Answer: 3.39%

Question: With CC(=O)N1CCN(S(=O)(=O)c2cccc(C(=O)NC3CCC(C)CC3)c2)CC1 (stereo not given) as the compound, how does the inhibition read?
Answer: 3.88%

Question: Which inhibition does the source give for Cc1cccc(-n2c(SCC(N)=O)nc3c(c2=O)C2(CCCCC2)Cc2ccccc2-3)c1 here?
Answer: 54% (active)

Question: Which inhibition does the source give for O=C(CSc1nnc(-c2cccnc2)n1Cc1ccco1)c1ccc(Cl)c(Cl)c1 here?
Answer: 62.2% (active)

Question: With CCC(C(=O)OC)n1cnc2scc(-c3ccc(C)cc3)c2c1=O (stereo not given) as the compound, how does the inhibition read?
Answer: 0.23%

Question: For COc1cccc(/C=C/C(=O)OCC(=O)N2CCCc3ccccc32)c1, which inhibition is on record?
Answer: -1.49%

Question: For COc1ccc(-c2ccc(CN3C(CC(C)C)C(=O)N(Cc4cn(CC5CCCCC5)nn4)CCS3(=O)=O)cc2)cc1 (stereo not given), which inhibition is on record?
Answer: 24.8%

Question: For CC1CN(C(=O)c2cc(COc3c(F)cccc3F)on2)CCN1C (stereo not given), which inhibition is on record?
Answer: -6.71%

Question: Which inhibition does the source give for O=C(Nc1cccc(Cl)c1)C1CCCN(c2cnccn2)C1 (stereo not given) here?
Answer: -12.7%

Question: With O=C(Cc1ccc(S(=O)(=O)N2CCOCC2)s1)Nc1ccc(Br)c(C(F)(F)F)c1 as the compound, how does the inhibition read?
Answer: 17.8%

Question: Which inhibition does the source give for CCc1ccccc1N1CN(Cc2ccco2)CNC1=S here?
Answer: -34%

Question: Which inhibition does the source give for Clc1ccc(COn2c(-c3ccc(Cl)cc3Cl)nc3ncccc32)cc1 here?
Answer: 11.7%

Question: Which inhibition does the source give for COc1cc(NC(=O)COC(=O)CSc2ccc3ccccc3c2)c(C)cc1[N+](=O)[O-] here?
Answer: 2.69%

Question: Which inhibition does the source give for Cn1c(-c2ccc(F)cc2)cc2onc(-c3ccccc3Cl)c2c1=O here?
Answer: 6.49%

Question: Which inhibition does the source give for Cc1cccc2nc(CSc3nc4[nH]ncc4c(=O)n3-c3cccc(Cl)c3)cc(=O)n12 here?
Answer: 68.9% (active)

Question: Which inhibition does the source give for CC(=O)Nc1ccc(NC(=O)COC(=O)c2ccccc2C(=O)c2ccccc2)cc1 here?
Answer: 16.1%

Question: For COc1ccc(-n2ncc3c(N4CCc5ccccc54)ncnc32)cc1, which inhibition is on record?
Answer: -15.6%

Question: For Cc1noc(/C=C/c2ccco2)c1S(=O)(=O)N1CCC(C(=O)N2CCc3ccccc32)CC1, which inhibition is on record?
Answer: 6.06%

Question: For COc1ccc(NC(=O)CCCC(=O)c2ccccc2)cc1, which inhibition is on record?
Answer: -22.6%

Question: With Cc1cc(C(=O)COc2ccccc2[N+](=O)[O-])c(C)n1-c1cccc(S(=O)(=O)N2CCOCC2)c1 as the compound, how does the inhibition read?
Answer: 82.7% (active)

Question: For COc1ccc(Nc2cc(Sc3ccc(OC)cc3)ncn2)cc1, which inhibition is on record?
Answer: 69.9% (active)

Question: For Cc1ccccc1CC1(CO)CCCN(Cc2ccc3c(c2)OCCO3)C1 (stereo not given), which inhibition is on record?
Answer: 6.31%

Question: With COc1ccc(C(C)(NC(C)=O)c2nc(-c3ccc(S(C)(=O)=O)cc3)cs2)cc1 (stereo not given) as the compound, how does the inhibition read?
Answer: -12.5%

Question: With CC(C)(C)NC(=O)Cn1cnc([N+](=O)[O-])n1 as the compound, how does the inhibition read?
Answer: 18.3%

Question: With CCOC(=O)/C=C/CN(C(=O)OC(C)(C)C)S(=O)(=O)N1CC=CC1 as the compound, how does the inhibition read?
Answer: 8.4%

Question: For c1ccc(CN2CCC(N=C3NN=C(c4ccc5c(c4)OCCO5)CS3)CC2)cc1, which inhibition is on record?
Answer: 57.6% (active)

Question: With CCOCCCN(C)C1CCN(C(=O)c2oc3ccccc3c2NC(=O)Cc2cccc([N+](=O)[O-])c2)CC1 as the compound, how does the inhibition read?
Answer: -1.52%

Question: With CCCCCCc1cc2cc(-c3nnc(-c4ccccc4)o3)c(=O)oc2cc1O as the compound, how does the inhibition read?
Answer: 69.9% (active)

Question: With COc1ccc(NC(=O)CN(C)C(=O)/C=C/c2cn(Cc3ccccc3)nc2-c2cccnc2)cc1 as the compound, how does the inhibition read?
Answer: -11.2%

Question: For COc1ccccc1-n1c(SCC(=O)Nc2cccc(C(=O)O)c2)nnc1-c1ccccc1O, which inhibition is on record?
Answer: 8.74%

Question: Which inhibition does the source give for C[C@@H]1C[C@@H]2O[C@H]2/C=C\C=C\C(=O)Cc2c(Cl)c(O)cc(O)c2C(=O)O1 here?
Answer: 90.7% (active)

Question: Which inhibition does the source give for COc1cc(C(=O)N2CCN(C)CC2)cc(OC)c1OC here?
Answer: 6.59%

Question: Which inhibition does the source give for COCCCNC(=O)CCc1nc2cccnc2n1Cc1ccc(OC)cc1 here?
Answer: 16.3%

Question: Which inhibition does the source give for CCC(C)NC(=O)CN(C1CCCCC1)S(C)(=O)=O (stereo not given) here?
Answer: 5.8%

Question: Which inhibition does the source give for CC(C)(C)NC(=O)CN(C(=O)c1csnn1)c1ccccc1-c1ccccc1 here?
Answer: -13.7%

Question: For COc1ccc(-c2cn3ccc(C)cc3n2)cc1, which inhibition is on record?
Answer: 81.6% (active)

Question: Which inhibition does the source give for N#Cc1ccccc1CN1C(=O)S/C(=C/c2cccn2-c2cccc(C(=O)O)c2)C1=O here?
Answer: 0.32%

Question: With Cc1cc(C(C)(C)C)cc(C)c1N as the compound, how does the inhibition read?
Answer: -8.01%

Question: Which inhibition does the source give for NS(=O)(=O)c1cc(C(=O)NCCOc2ccccc2)c(Cl)cc1Cl here?
Answer: 3.06%

Question: For COCOCCn1cc(CN2CCS(=O)(=O)N(Cc3ccc(-c4ccc(OC)cc4)cc3)C(CC(C)C)C2=O)nn1 (stereo not given), which inhibition is on record?
Answer: -6.75%

Question: With CC(Oc1ccc2c(-c3ccccc3)cc(=O)oc2c1)C(=O)NC(Cc1c[nH]c2ccccc12)C(=O)O (stereo not given) as the compound, how does the inhibition read?
Answer: -2.3%

Question: For N#Cc1ccc(-c2ccc(F)cc2)nc1Sc1ccccc1, which inhibition is on record?
Answer: -0.84%

Question: With COc1ccc(OC)c(C(=O)NC2CCCc3c2cnn3-c2cc(C)cc(C)c2)c1 (stereo not given) as the compound, how does the inhibition read?
Answer: -50.2%

Question: Which inhibition does the source give for Cc1ccc(Cc2c(-c3ccc(C)cc3)nc3c4ccccc4ccn23)cc1 here?
Answer: 57.1% (active)

Question: With CSc1nc2nc3c(c(=O)n2[nH]1)CCC3 as the compound, how does the inhibition read?
Answer: -0.44%

Question: With C[C@@H]1CN([C@@H](C)CO)C(=O)CCCn2nncc2CO[C@H]1CN(C)Cc1ccc(C(F)(F)F)cc1 as the compound, how does the inhibition read?
Answer: 1.47%

Question: For O=C(CN(C(=O)c1csnn1)c1cccc(F)c1)NCc1ccc(F)cc1, which inhibition is on record?
Answer: 0.95%

Question: For COc1cccc2cc(C(=O)N3CCN(C(=O)c4ccccc4)CC3)c(=O)oc12, which inhibition is on record?
Answer: 11.9%

Question: With CCc1ccc(-c2nnn(Cc3nc4ccccc4s3)n2)cc1 as the compound, how does the inhibition read?
Answer: -5.59%

Question: For COc1ccc(-c2csc(NC3OC(=O)c4ccccc43)n2)cc1 (stereo not given), which inhibition is on record?
Answer: 66.2% (active)

Question: With Cc1oc2cc([N+](=O)[O-])c(O)c([N+](=O)[O-])c2c1C(=O)c1ccc(Br)cc1 as the compound, how does the inhibition read?
Answer: 20%

Question: With COC(=O)c1ccccc1Oc1c(F)c(F)nc(N2CCOCC2)c1F as the compound, how does the inhibition read?
Answer: -14.1%

Question: Which inhibition does the source give for Cc1ccc(NC(=O)c2ccco2)cc1 here?
Answer: -27.8%

Question: For COc1ccc(-c2nn(C)c(=O)c3ccccc23)cc1NC(=O)COc1ccccc1, which inhibition is on record?
Answer: 71.2% (active)

Question: With Cc1c(CCC(=O)O)c(=O)oc2cc(OCc3ccc(Br)cc3)ccc12 as the compound, how does the inhibition read?
Answer: 6.88%

Question: With COc1cc2[nH]c(=S)n(Cc3ccc(F)cc3)c(=O)c2cc1OC as the compound, how does the inhibition read?
Answer: -27%

Question: Which inhibition does the source give for O=C(Nc1ccccc1)N1CCN(C2c3ccccc3-c3ccccc32)CC1 here?
Answer: -2.27%

Question: For CCOC(=O)[C@]12CCCC=C1N(Cc1cccc3ccccc13)C(=O)[C@H](CC(=O)NCC13CC4CC(CC(C4)C1)C3)C2, which inhibition is on record?
Answer: 25.4%

Question: For CCOc1ccc(NC(=O)c2ccc(NC(=O)CN3C(=O)C(=O)N(CC(C)C)C3=O)cc2)cc1, which inhibition is on record?
Answer: -46.8%

Question: Which inhibition does the source give for CCN(CC(=O)NC1CCS(=O)(=O)C1)c1nc(-c2cccnc2)nc2ccccc12 (stereo not given) here?
Answer: 0.56%

Question: With O=C(O)c1ccc(N/N=C/c2ccc3ncccc3c2)cc1 as the compound, how does the inhibition read?
Answer: 95.2% (active)

Question: Which inhibition does the source give for Cc1nnc(NC(=O)CSc2nccn2-c2cccc(C)c2C)s1 here?
Answer: 12.7%

Question: With CN1c2ccc([N+](=O)[O-])cc2C(C)(C)C12C=Cc1cc(C(=O)O)ccc1O2 (stereo not given) as the compound, how does the inhibition read?
Answer: 0.62%

Question: Which inhibition does the source give for Nc1nnc(SCC(=O)Nc2ccc3nc(SCC(=O)Nc4ccccc4)sc3c2)s1 here?
Answer: 86.4% (active)

Question: For Cc1cccc(CCNC(=O)Cn2ncc3c([nH]c4ccc(C)cc43)c2=O)c1, which inhibition is on record?
Answer: -15.4%

Question: Which inhibition does the source give for CC(C)C[C@@H]1Cc2[nH][nH]c(=O)c2[C@H](CCc2ccccc2)O1 here?
Answer: 17%

Question: For CCCCNC(=O)CSc1nc2ccc(NC(=O)CSc3nnc(COc4ccccc4C)n3C)cc2s1, which inhibition is on record?
Answer: -37.4%

Question: For Cc1cc(C(=O)COC(=O)C2CC2)c(C)n1-c1ccc(F)cc1, which inhibition is on record?
Answer: 95.2% (active)

Question: For O=C(NCCc1ccccn1)c1cc(C(=O)C2CCCCC2)c[nH]1, which inhibition is on record?
Answer: 4.9%

Question: Which inhibition does the source give for CCOC(=O)N1CCN(C(=O)C[C@@H]2C[C@@]3(C(=O)OC)CCCCC=C3N(CCC3=CCCCC3)C2=O)CC1 here?
Answer: -5.06%

Question: With CCOC(=O)/C(=N\Nc1cc(Cl)ccc1Cl)N1CCN(C)CC1 as the compound, how does the inhibition read?
Answer: -34.9%

Question: For CC1(C(=O)NS(=O)(=O)c2cccc(F)c2)CCN1C(=O)c1cccc2ccccc12 (stereo not given), which inhibition is on record?
Answer: -20.6%

Question: With COc1ccc(NC(=O)CN(C)C(=O)CNC(=O)C2CCCCC2)cc1 as the compound, how does the inhibition read?
Answer: -2.69%

Question: Which inhibition does the source give for O=S(=O)(NCC1CCCO1)c1cnc(Cl)c(Cl)c1 (stereo not given) here?
Answer: 61.4% (active)

Question: For C=CCNc1nnc(SCC(=O)N2CCCCC2)c2ccccc12, which inhibition is on record?
Answer: 16.3%

Question: For Cc1noc(C)c1C(=O)NCC1COc2ccccc2O1 (stereo not given), which inhibition is on record?
Answer: -8.54%

Question: Which inhibition does the source give for C[C@@H]1CC2=C(C(=O)OC(C)(C)O2)[C@@H](C2CC2)O1 here?
Answer: 4.57%
